Assay outcomes: PubChem, National Center for Advancing Translational Sciences (NCATS)
In the library only some 11% were active in any assay of this set; here they are far more common.
NS1 function inh: influenza NS1 inhibition; Potency, µM (doses to about 46.1 µM), without a hit: top-dose activity, positive = more growth; actives 0.4% (n = 270,000); AID 2326; calls by dose curve; further: actives are rising curves; nearly all actives have a fitted effect of over 50% in size
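Compounds were scored for reversing the slow growth caused by influenza A NS1 in S. cerevisiae, measured by optical density at 600 nm. Assay medium contained 2% galactose at pH 6.0; NS1-free yeast of the same strain were the positive control.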
Pf growth 96h: inhibits malaria parasite growth, 96 h | P. falciparum luciferase reporter growth, 96 h | Potency, µM (titrated, usually from 28.7 µM), for inactives: at the highest dose activity change, negative = inhibition, most hits filed as inhibitors | actives 6.9% (n = 320,000) | AID 504834; further: on the % scale 0 is the no-effect control and ±100 the full control effect
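P. falciparum expressing integrated firefly luciferase grown in erythrocytes (2% hematocrit, 0.05% parasitemia final) with compounds for 96 hours at 37 C, 5% CO2. Growth inhibition read as loss of luminescence after adding luciferase detection reagent.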
Pf growth 48h: inhibits P. falciparum growth in the first generation, 48 h | P. falciparum luciferase growth in erythrocytes, 48 h | Potency, µM (series often up to 28.7 µM), for the others: at the highest dose activity change, negative = inhibition, hits mostly inhibitors | AID 504832 | actives 5.9% (n = 310,000); further: on the % scale 0 is the no-effect control and ±100 the full control effect
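First compound was added to culture medium, then infected red cells at 0.1% parasitemia and 2% hematocrit (final). After incubation at 37 C under 5% CO2, luciferase detection reagent was dispensed and light output recorded.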
Vaccinia Venus: inhibitors of vaccinia virus (Venus reporter). Vaccinia virus Venus reporter expression, fluorescence. Potency, µM (series often up to 36.5 µM), for the others: at the top dose activity change, negative = inhibition, usual class: inhibitors. actives 0.46% (n = 330,000); calls by dose curve; tested in A549 cells; further: on the % scale 0 is the no-effect control and ±100 the full control effect; nearly all actives have a fitted effect of over 30% in size
HCV inhibitor: HCV inhibition; Huh7.5.1 HCVcc-Cre infection, luciferase reporter, 44 h; Potency, µM (highest dose often 41.8 µM), for the others: at the top dose activity change, negative = inhibition, hits mostly inhibitors; AID 651820; actives 3.4% (n = 340,000); further: on the % scale 0 is the no-effect control and ±100 the full control effect
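Antiviral activity was scored by luciferase reporter output from cells infected with HCVcc-Cre (~0.5 moi) in presence of compound, 44 h infection period, cells seeded 1,000/well 4 h prior.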
VACV mCherry inh: vaccinia inhibition (mCherry reporter) | Vaccinia virus mCherry reporter infection, fluorescence | actives 0.63% (n = 310,000) | Potency, µM (highest dose often 36.5 µM), for inactives: top-dose activity change, negative = inhibition, hits mostly inhibitors; calls by dose curve; tested in A549 cells; further: on the % scale 0 is the no-effect control and ±100 the full control effect; nearly all actives have a fitted effect of over 35% in size
The depositor's hits bear a star; i = inactive; ? = inconclusive; · = no result shown; ! = a repeat was not active; [ ] = dose if it differs, or a comment. Unless noted, the call rests on the fitted dose curve; in most records, active means well fitted inhibition curve with a large enough effect; inconclusive means small, poorly fitted or top-dose-only effect, or another doubt; inactive means no such curve, though single readings can be large or run the other way. Potency means the concentration at half of the fitted maximal effect.

SMILES | NS1 function inh | Pf growth 96h | Pf growth 48h | Vaccinia Venus | HCV inhibitor | VACV mCherry inh
Cc1cc(C)c(C(=O)/C=C/c2ccc(C(C)C)cc2)c(=O)[nH]1 | -65% | ? | ? | ? | -10% | 5µM*
CC1(C)Cc2c(cnn2-c2ccccc2)-c2c1c1ccccc1n2CC(O)CCl (configuration not stated) | 20% | ? | 12µM* | · | ? | ·
CC(C)c1nc2cc(Cl)ccc2n(Cc2ccccc2)c1=O | -19% | ? | ? | 0% | -2% | 11%
CCN(CC)C(=O)CSc1nnc(-c2cc(-c3ccc(Cl)cc3)nc3ccccc23)o1 | 5% | 58% | 42% | -9% | 2% | -2%
O=c1cc(O)nc(SCc2ccccc2)n1-c1ccccc1 | ? | -18% | 8% | · | 0% | ·
COC(=O)c1cc(Nc2cc(C)c3c(O)cccc3n2)cc(C(=O)OC)c1 | 10% | ? | 9.3µM* | · | ? | ·
COc1cc2cncc(Cc3ccccc3)c2cc1O | · | · | · | 1% | 23% | -11%
COc1ccc2c(c1)C(=O)N1[C@H]3c4cc(OC)ccc4OC[C@@H]3[C@H](c3ccccc3)[C@]1(C)C(=O)N2 | · | ? | 13µM* | ? | ? | -29%
Cc1cc(N2CCN(c3ccccc3)CC2)nc2ccccc12 | -13% | 0% | 13% | · | ? | ·
N#CCSc1nc(Nc2ccc3c(c2)OCO3)c2ccccc2n1 | -10% | -5% | ? | · | 8.9µM* | ·
Cn1c(O)c(N=NC(=O)c2cccc(S(=O)(=O)N3CCCCC3)c2)c2ccccc21 | 19% | 7.4µM* | 10µM* | -23% | ? | -13%
Cc1[nH]n(-c2ccc(Cl)cc2)c(=O)c1N=Nc1cccnc1 | 7% | ? | ? | · | 0% | ·
CN(C)CCC(=O)N1c2ccccc2Sc2ccc(C(F)(F)F)cc21 | -7% | 0% | 29% | · | ? | ·
CC/C(=N\NC(=O)c1cccnc1)c1ccc2c(c1)OCCO2 | · | 0.93µM* | -11% | -11% | ? | -23%
Cc1ccc(S(=O)(=O)c2cc3c(=O)n4ccccc4nc3n(Cc3ccco3)c2=N)cc1C | -8% | 12µM* | ? | -9% | ? | -20%
Cc1cc(NC(=O)CSc2nnc(-c3ccc(S(=O)(=O)N4CCCC4)cc3)n2C)no1 | -3% | 12µM* | ? | -9% | ? | i
Cc1ccc(NC(=O)Cc2coc3c(C)c(C)ccc23)cc1Cl | · | · | · | -16% | · | -14%
CCN1CC=C2C(C#N)=C(N)C(C#N)(C#N)C(c3cc(Cl)ccc3Cl)C2C1 (configuration not stated) | 9% | 0% | 8.3µM* | 14% | ? | i
O=C1/C(=C2\C(=O)N(Cc3ccc(F)cc3)c3ccccc32)SC(=S)N1CCS(=O)(=O)O | 12% | -7% | -12% | · | 6% | ·
Clc1ccc(OCCn2c(-c3ccco3)nc3ccccc32)cc1 | -51% | 12µM* | · | · | -22% | ·
CCCCCn1c(CN2CCN(Cc3ccccc3)CC2)nc2c1c(=O)n(C)c(=O)n2C | -6% | ? | 8.3µM* | · | -15% | ·
CCc1cccc(CC)c1NC(=O)COC(=O)CC1c2ccccc2CCN1S(=O)(=O)c1ccccc1 (configuration not stated) | 18% | ? | -21% | ? | 7.1µM* | -23%
CN1CCN(S(=O)(=O)c2cccc(C(=O)NC3CCCc4ccccc43)c2)CC1 (configuration not stated) | -10% | -8% | ? | -10% | 3% | -8%
COc1cccc(C(NC(=O)c2ccccc2F)NC(=O)c2ccccc2F)c1 | 12% | ? | 13µM* | · | -19% | ·
c1cncc(C(c2nnnn2C2CCCCC2)N2CCCCC2)c1 (configuration not stated) | -1% | -4% | 15µM* | -10% | 18% | -14%
SMILES | NS1 function inh | Pf growth 96h | Pf growth 48h | Vaccinia Venus | HCV inhibitor | VACV mCherry inh
CCOC(=O)N1CCC(Nc2c(-c3ccc(C)cc3)c(=O)c2=O)CC1 | -3% | 3% | -1% | 8% | 21% | 3%
CSc1nc(N2CCOCC2)c2c3c(sc2n1)CCCC3 | -58% | 4% | ? | -16% | ? | ·
Cn1nc(-c2ccccc2)c(CO)c1Oc1cccc(C(F)(F)F)c1 | · | ? | ? | -18% | ? | -23%
CCN1C(=O)CC(N2CCN(C(c3ccccc3)c3ccccc3)CC2)C1=O (configuration not stated) | -5% | · | ? | -15% | 1% | -7%
CCN1CCN(Cc2ccc(NC(=O)c3cc(NC(=O)C4=NN(c5ccccc5)C(=O)C4)cc(OC)c3)cc2C(F)(F)F)CC1 | 1% | 0.33µM* | 0.93µM* | -10% | 11% | -15%
Cc1ccc(S(=O)(=O)N2CCOCC2)cc1NC(=O)CNc1ccccc1N1CCCC1=O | · | ? | 9.3µM* | -5% | 12% | -9%
COC(=O)c1cc(S(=O)(=O)NCc2ccc(F)cc2)cn1C | -10% | -14% | 12% | · | 3% | ·
O=C(O)C1C2C=CC(C2)C1C(=O)Nc1cccc(C(F)(F)F)c1 (configuration not stated) | -4% | 0% | 4% | -5% | 5% | -19%
O=c1[nH][nH]c(=S)c(=O)[nH]1 | 0% | · | · | · | · | ·
CCOC(=O)N1CCC(N(C(=O)Nc2ccc(Cl)c(Cl)c2)C(C)CC)CC1 (configuration not stated) | -104% | · | ? | -27% | 10µM*! | -8%
Cc1c(C(=O)Nc2ccc(F)cc2)oc2ccc(S(=O)(=O)N3CC(C)CC(C)C3)cc12 (configuration not stated) | 9% | · | 10µM* | -6% | ? | -3%
Cc1coc2cc3oc(=O)c4c(c3cc12)CCCC4 | -8% | 1% | 5% | -3% | ? | -13%
CCOC(=O)c1c(C)nn(-c2ccc(NC(=O)c3c(C)noc3C)cc2)c1C | -2% | -6% | -6% | -25% | -10% | i
COC(=O)C1=C(C)N(C)C(=O)NC1c1cc2c(cc1Br)OCO2 (configuration not stated) | 8% | 115% | 17% | · | 5% | ·
COc1cc(C(=O)N/C(=C\c2cn(S(=O)(=O)N(C)C)c3ccccc23)C(=O)NCCCO)cc(OC)c1OC | · | 8.3µM* | ? | · | -16% | ·
